Records with an inconclusive call do not appear. Activity calls are given as the source filed them. Calls follow the shape of the full dose curve.
target: Thyrotropin receptor (Homo sapiens) (UniProt P16473); assay: Secondary Concentration-Response Assay for Agonists of the Thyroid Stimulating Hormone Receptor: ELISA Activity Detection; details: HEK293-TSHR cells, cAMP ELISA luminescence, 1 h
Excerpt: NIH Chemical Genomics Center [NCGC] NIH Molecular Libraries Screening Centers Network [MLSCN] MLSCN Grant: 1 X01 MH080680-01 PI Name: Dr. Marvin Gershengorn, NIH NCGC Assay Overview: Confirmation of Thyroid Stimulating Hormone Receptor Agonists TSH is an alpha/beta heterodimeric glycoprotein hormone secreted from the anterior pituitary gland which belongs to the glycoprotein hormone family. The actions of TSH are mediated by a seven-transmembrane receptor, which upon TSH binding couples preferentially to the G-alpha (s) protein (Gs), resulting in activation of adenylate cyclase and increase in cyclic adenosine 3', 5' monophosphate (cAMP). The TSH receptor (THSR) is mainly expressed in thyroid follicular cells and regulates their growth and function. Recombinant TSH is used to activate TSHR in patients with thyroid cancer receiving thyroid hormone suppression therapy and to screen for residual tumor after surgery, but it is expensive and must be administered intramuscularly. An orally active small molecule TSHR agonist would serve as an invaluable research tool for studying TSHR pharmacology and physiology, and would have multiple advantages in therapeutic settings. However, no selective small molecule agonist of the TSH receptor exists, and no small molecule screen for TSHR agonists has ever been reported. A confirmatory assay of putative TSHR agonists was conducted on a HEK 293 cell line stably expressing the TSHR, using an orthogonal detection technology to measure cAMP stimulation: an ELISA based cAMP competition assay using cAMP-Screen Direct System (Applied Biosystems, Foster City , CA).
NCGC Assay Protocol Summary: HEK 293 cells expressing TSHR were cultured for 24 h before incubation for 1 h in serum-free DMEM containing 1 mM 3-isobutyl-1-methylxanthine (IBMX) (SIGMA) and small molecule ligands in a humidified 5% CO2 incubator at 37C. Following aspiration of the medium, cells were lysed using lysis buffer of the cAMP-Screen DirectTM System (Applied Biosystems). The cAMP content of the cell lysate was determined using the method described in the manufacturer#s protocol. An enzyme substrate with a luminescent enhancer generates glow light emission kinetics. Light signal intensity, which is inversely proportional to the cAMP level in the sample, is measured in a luminometer (Perkin Elmer, 1420 Multilabel, Victor 3) for 3 seconds/well 30 min after substrate addition. Potencies (i.e., EC50) of the ligands were obtained from dose-response curves by data analysis with GraphPad Prism 4 software for Windows.

Chain of Thyrotropin receptor (Homo sapiens) (P16473 whole entry, looked up): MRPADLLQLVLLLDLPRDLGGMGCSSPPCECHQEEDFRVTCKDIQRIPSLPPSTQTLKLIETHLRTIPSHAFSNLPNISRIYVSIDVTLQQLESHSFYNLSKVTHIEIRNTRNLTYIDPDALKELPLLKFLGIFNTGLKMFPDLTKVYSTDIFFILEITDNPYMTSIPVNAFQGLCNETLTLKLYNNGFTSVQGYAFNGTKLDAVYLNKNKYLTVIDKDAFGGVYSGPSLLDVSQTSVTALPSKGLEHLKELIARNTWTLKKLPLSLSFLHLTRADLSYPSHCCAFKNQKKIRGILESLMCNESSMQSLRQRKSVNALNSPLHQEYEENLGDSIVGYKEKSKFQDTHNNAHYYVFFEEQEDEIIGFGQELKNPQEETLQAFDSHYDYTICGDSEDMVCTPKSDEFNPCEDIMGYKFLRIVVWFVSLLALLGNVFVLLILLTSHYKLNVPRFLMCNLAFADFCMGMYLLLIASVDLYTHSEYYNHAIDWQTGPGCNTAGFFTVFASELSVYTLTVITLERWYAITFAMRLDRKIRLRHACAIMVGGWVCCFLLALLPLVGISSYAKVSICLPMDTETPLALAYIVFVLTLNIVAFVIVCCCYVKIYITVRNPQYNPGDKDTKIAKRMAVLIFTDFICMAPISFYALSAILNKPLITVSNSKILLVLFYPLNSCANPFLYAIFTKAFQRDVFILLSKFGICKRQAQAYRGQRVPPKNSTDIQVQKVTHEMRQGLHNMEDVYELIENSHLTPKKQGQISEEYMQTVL

| SMILES | Potency | outcome |
| --- | --- | --- |
| COc1ccc(-c2nc3ccccc3c(=O)n2Cc2ccccc2)cc1COc1ccc(NC(C)=O)cc1 | 0.96 µM (active) |  |
| COc1ccc(-c2nc3cccc(O)c3c(=O)n2Cc2ccccc2)cc1COc1ccc(NC(C)=O)cc1 | 0.55 µM (active) |  |
| COc1ccc(C2Nc3ccccc3C(=O)N2CCc2ccccc2)cc1COc1ccc(NC(C)=O)cc1 (stereo unspecified) | 0.43 µM (active) |  |
| COc1ccc(-c2nc3ccccc3c(=O)n2Cc2ccco2)cc1COc1ccc(NC(C)=O)cc1 | 0.93 µM (active) |  |
| COc1ccc(C2Nc3cccc(O)c3C(=O)N2Cc2ccccc2)cc1COc1ccc(NC(C)=O)cc1 (stereo unspecified) | 0.09 µM (active) |  |
| COc1ccc(C2Nc3ccccc3C(=O)N2Cc2ccco2)cc1COc1ccccc1 (stereo unspecified) |  | inactive |
| COc1ccc(C2Nc3cccc(NS(C)(=O)=O)c3C(=O)N2Cc2ccccc2)cc1COc1ccc(NC(C)=O)cc1 (stereo unspecified) | 0.98 µM (active) |  |
| COc1ccc(C2Nc3cccc(O)c3C(=O)N2Cc2ccccc2)cc1 (stereo unspecified) |  | inactive |
| CCCCN1C(=O)c2ccccc2NC1c1ccc(OC)c(COc2ccc(NC(C)=O)cc2)c1 (stereo unspecified) | 0.83 µM (active) |  |
| COc1ccc(C2Nc3cccc(F)c3C(=O)N2Cc2ccccc2)cc1COc1ccc(NC(C)=O)cc1 (stereo unspecified) | 0.28 µM (active) |  |
| COc1ccc(C2Nc3ccccc3C(=O)N2CCCN(C)C)cc1COc1ccc(NC(C)=O)cc1 (stereo unspecified) |  | inactive |
| O=C1c2ccccc2NC(c2ccccc2)N1Cc1ccco1 (stereo unspecified) |  | inactive |
| COc1ccc(C2NC(=O)c3ccccc3N2)cc1COc1ccc(NC(C)=O)cc1 (stereo unspecified) |  | inactive |
| COCc1cc(C2Nc3ccccc3C(=O)N2Cc2ccccc2)ccc1OC (stereo unspecified) |  | inactive |
| COc1ccc(C2Nc3ccccc3C(=O)N2Cc2ccccc2)cc1COc1cccc(F)c1 (stereo unspecified) |  | inactive |
| COc1ccc(C2Nc3ccccc3C(=O)N2Cc2ccccc2)cc1CSc1ccc(NC(C)=O)cc1 (stereo unspecified) | 0.08 µM (active) |  |
| COc1ccc(C2Nc3ccc(O)cc3C(=O)N2Cc2ccccc2)cc1COc1ccc(NC(C)=O)cc1 (stereo unspecified) | 0.33 µM (active) |  |
| COc1ccc(C2Nc3cccc(O)c3C(=O)N2Cc2ccccc2)cc1CSc1ccc(NC(C)=O)cc1 (stereo unspecified) | 0.018 µM (active) |  |
| COc1ccc(C2Nc3ccccc3C(=O)N2Cc2ccccc2)cc1COc1ccc(NC(C)=O)cc1 (stereo unspecified) | 0.29 µM (active) |  |
| COc1ccc(C2Nc3ccccc3C(=O)N2Cc2ccccc2)cc1COc1ccc(C#N)cc1 (stereo unspecified) |  | inactive |
| COc1ccc(C2Nc3ccccc3C(=O)N2CCO)cc1COc1ccc(NC(C)=O)cc1 (stereo unspecified) |  | inactive |

Source: PubChem BioAssay AID2104 (National Center for Advancing Translational Sciences (NCATS), 2009)
